# The whole screen tested about 69,000 compounds, of which about 8,600 (12%) showed an effect of 50% or more. For the sample, strong results were picked, then their nearest neighbours and some compounds at random.
# System: Plasmodium berghei
# Experiment: Screen against P. berghei liver stage (PbLuc), transformed with Luciferase, at 10uM
# Type: functional, HepG2
# Conditions: tested at 10 uM
row,SMILES,INHIBITION
1,Cc1cc(NCc2cc(C)oc2C(F)(F)F)n2nc(C)cc2n1,79.2%
2,COCc1nn(C(C)C)c2c1CCN(Cc1ccc(C)o1)C2,58.8%
3,Cc1[nH]c2ccccc2c1CCNc1ncnc2c1CCNCC2,72.1%
4,Cc1ncc(CO)c(CN2CCCC2c2nc3c(C)cccc3[nH]2)c1O (centres undefined),-125%
5,C[C@]1(O)CCN(Cc2ncccc2F)C[C@@H]1Oc1cccc(F)c1,-4.51%
6,Cc1cccnc1CNCC1(O)CCCN(CC2CCC2)C1=O (centres undefined),9.96%
7,CN1CC(Oc2ccccc2)=NC(SCC(=O)c2ccccc2)=N1,1.98%
8,O=C(c1ccc2[nH]cnc2c1)N1CCC(Oc2ccccn2)CC1,35.2%
9,O=C(CC(F)(F)F)N1CCc2onc(Cn3cccn3)c2C1,32.4%
10,Cc1ncsc1CN1C[C@@H]2CCCO[C@@H]2[C@H](N(C)C(C)C)C1,50.7%
11,Cc1noc(C)c1CC(=O)NCC1(O)CCCN(c2ccccn2)C1 (centres undefined),14.6%
12,Cc1cccc(CN2C(=O)CO[C@@H]3CN(C4CCOCC4)C[C@H]32)c1,-18.2%
13,COCCO[C@H]1CCN(C(=O)c2ccno2)[C@H]1Cc1ccncc1,18.3%
14,O=C(NC1CC(F)(F)C1)[C@]12COC[C@H]1CN(Cc1ccccc1)C2,61.1%
15,Cn1c(CN2CCCC(N3CCNC3=O)C2)cc(=O)n(C)c1=O (centres undefined),31.4%
16,CS(=O)(=O)CCNC(=O)Nc1ccc(Cl)cc1-n1cccc1,35.4%
17,CC(=O)N1[C@H](CN(C)C)C[C@@H]2CN(C(=O)c3cnc(C)cn3)CC[C@@H]21,-50.4%
18,O=C1NCC(C(=O)Nc2ncc(Cc3cccc(F)c3)s2)N1 (centres undefined),12.7%
19,Cc1nn(C)cc1C1SCC(=O)Nc2c1c(O)nn2C(C)C (centres undefined),30.5%
20,COc1ccccc1OCC(=O)NS(=O)(=O)c1ccc(Cl)s1,31.3%
21,Cc1cnn(CC2CN(CC(=O)NCc3ccc(C)s3)CCO2)c1 (centres undefined),19.4%
22,CCN1CCN(C2CCN(C(C(N)=O)c3ccccc3)CC2)C1=O (centres undefined),61.1%
23,O=C(c1cccc(F)c1)N1CCCC1c1ncc2c(n1)CCNC2 (centres undefined),36.7%
24,O=C(COc1ccc(Cl)cc1Cl)N1CCCSCC1CN1CCOCC1 (centres undefined),60.1%
25,CC(=O)NCC1CCCN(C(=O)Cc2c(C)noc2C)C1 (centres undefined),-4.12%
26,CC(=O)N1CCC(N2CCC(c3nc(C)cc(C)n3)C2)CC1 (centres undefined),24.8%

row,SMILES,INHIBITION
1,CCC(C)[C@H](N)c1nnc(SCC(=O)Nc2cc(C)ccc2C)o1 (some centres undefined),22.2%
2,Cc1nc(C)n(CC2CN(CCOc3ccccc3F)CCO2)n1 (centres undefined),53.8%
3,Cc1cnn(C2CN(Cc3nc(-c4ccsc4)no3)C2)c1,15.5%
4,COc1cc2c(nn1)CCN(Cc1noc(CC(C)C)n1)C2,17.4%
5,c1ccc(OC[C@]23COC[C@H]2CN(C2CCOCC2)C3)nc1,-4.32%
6,COc1ccc(NC(=O)CSc2ccc3nncn3n2)c(OC)c1,27%
7,COc1cc(C)c(C2CC(=O)Nc3cc(NS(C)(=O)=O)ccc32)cc1C (centres undefined),-5.22%
8,Cc1ccc(-c2nc(CCNC(=O)NCC(C)(C)C(N)=O)co2)cc1,27.6%
9,CCc1nccn1-c1cccc(C2CCCN(C3CCCCC3)C2)n1 (centres undefined),24.8%
10,CCn1ccnc1CN1CCC(CNC(=O)c2ccc(C)nc2)C1 (centres undefined),26.8%
11,CN(C)Cc1ccccc1CN(C)C(=O)c1ccoc1,11.1%
12,CCn1cc(CN(C)C(=O)c2cc(C(F)(F)F)n(C)n2)cn1,-6.42%
13,Cc1cccnc1NC(=O)c1ccc(-n2ncc(C#N)c2N)cc1,25.6%
14,COCCN1CCOCC2(CCCN(Cc3cccc(F)c3)C2)C1 (centres undefined),46.9%
15,Cc1ccc(C)c(NC(=O)c2coc(C)n2)c1,62.3%
16,c1cc(CNCc2ccnc(N3CCOCC3)c2)c2c(c1)OCO2,-35.2%
17,Cc1ccc(-n2cc(S(=O)(=O)Nc3cccc(C(=O)O)c3C)cn2)cc1,68%
18,CC(=O)NCCNC(=O)c1cnc(-c2ccc(C)cc2C)s1,-74.9%
19,Cc1noc(NC(=O)c2ccc(C#N)cc2)n1,-0.96%
20,CCC(CN1CCCC1)NC(=O)Cc1c(C)[nH]c2c(C)cc(C)cc12 (centres undefined),41.2%
21,CC(O)CN1CCN(C(=O)CCOC(C)C)CC1 (centres undefined),8.05%
22,N[C@@H]1CCN(Cc2cc(-c3ccccc3OC(F)(F)F)no2)C[C@H]1O,-48.3%
23,CN(C)CCN1CCO[C@H]2CN(C(=O)N(C)C)C[C@H]21,33.4%
24,Cc1nn(C)c(C)c1C(=O)N1CCN(c2ccncc2Cl)CC1,43.9%
25,Fc1cccc(C(NCc2ncc[nH]2)c2ccccc2)c1 (centres undefined),78.2%
26,CCn1cnnc1CNC(=O)N1CCC(O)CC1,17.4%

row,SMILES,INHIBITION
1,COCCC(=O)NC(C)(C(N)=O)c1cccc(Cl)c1 (centres undefined),26.4%
2,CCC(C)N1CCc2nc(N3CCCC3)nc(NC(C)C)c2C1 (centres undefined),2.59%
3,O=C(CN1CCCC1Cn1cncn1)Nc1cccnc1 (centres undefined),-9.86%
4,c1ccc(OCc2n[nH]c3c2CN(CC2CC2)C3)nc1,-23.3%
5,CN(Cc1cn2c(n1)CN(Cc1ccsc1)CC2)Cc1ccco1,31.1%
6,COc1cc(C)ccc1S(=O)(=O)N[C@H]1CN(C(C)=O)C[C@@H]1C1CC1,55.2%
7,CN(CC(F)(F)F)C(=O)CNC(=O)N1CCC(N2CCCC2)C1 (centres undefined),30.9%
8,COc1cccc(CC(=O)N2CC[C@@H]3NC(=O)CC[C@@H]32)c1,-0.554%
9,CC(C)(C)c1coc([C@@H]2COCCN2Cc2ccccc2)n1,3.25%
10,O=C(CC1CC1)N1CCC2(COCc3cnc(N4CCOCC4)nc32)C1 (centres undefined),61.4%
11,CCn1cc(NC(=O)C(C)n2ncc(Cl)c2C)c(C(=O)OC)n1 (centres undefined),6.83%
12,Cc1ccc(NC2CCN(C(=O)Cc3c(C)nn(C)c3C)CC2)nn1,-3.547%
13,O=C(NCCN1CCOCC1)c1ccn(-c2ccccc2F)n1,-8.91%
14,Cc1cccc(-c2ccc(C(=O)NCC3CCCO3)c(=O)[nH]2)c1 (centres undefined),-29.1%
15,CCN(CCOC)C(=O)c1cc(COc2ccc3c(c2)CCCC3)on1,25.1%
16,Cc1nc(N2CCCC(N3CCCC3)C2)c2cnn(C)c2n1 (centres undefined),55.1%
17,NC(=O)C1CCN(C(=O)NCc2ccccc2-n2cccn2)C1 (centres undefined),0.914%
18,COc1ccc(Cn2cc(C(C)O)nn2)cc1 (centres undefined),19.9%
19,COc1ccccc1C(=O)N(C)Cc1ncc(C)c(OC)c1C,-11.7%
20,CC(C)c1nccc(-c2nccn2CCN(C)S(C)(=O)=O)n1,-21.9%
21,Fc1cccc(-n2nc(C3CC3)nc2CCn2cnnn2)c1,24.8%
22,Cc1ccc(C(C(=O)N(C)CCc2cn[nH]c2)N(C)C)cc1 (centres undefined),51.1%
23,N#CC(NC(=O)CC(F)(F)F)c1ccsc1 (centres undefined),-3.68%
24,CCOc1ccc(Cl)c(C(=O)N2CCCC(c3ccn[nH]3)C2)n1 (centres undefined),-10.1%
25,CCOCCCNc1ncc(-c2cccc(F)c2)c(-c2nccn2C)n1,8.12%
26,O=C(N1CCCC1)N1CCC2(CCCN(CCOc3ccccc3)C2)C1 (centres undefined),69.9%

row,SMILES,INHIBITION
1,CN(C)C(=O)Cn1cnc2c(Br)cccc2c1=O,-14.1%
2,O=C(c1cc(F)ccc1O)N1CCN(C2CCSC2)CC1 (centres undefined),-75.7%
3,CC/C=C(\C)CN1CCC(CNC(=O)c2c[nH]c(=O)c(Cl)c2)C1 (centres undefined),63.8%
4,CC(C)c1nc(CN(C)Cc2ccc(F)cc2)cs1,20.4%
5,Cc1cccc(N2CCCC3(C2)CN(S(=O)(=O)C2CC2)CCO3)c1 (centres undefined),20.1%
6,Fc1cnc(N2C[C@@H]3COC[C@]3(COc3ccccn3)C2)nc1,43.1%
7,CNC(C(=O)OC)c1cc(F)ccc1F (centres undefined),-0.219%
8,CCc1nnc2n1CCN(C(=O)c1csc(-c3cnn(C)c3)n1)C2,29.7%
9,O=C(NCCc1noc(C2CCCC2)n1)c1cn2ccsc2n1,47.2%
10,CC[C@@H]1N(Cc2cc(OC)cc(OC)c2)CCC[C@]12CCC(=O)N2C,-54.1%
11,CCc1nnc(Nc2cccc(C3CCN(S(=O)(=O)N(C)C)CC3)n2)s1,53.2%
12,Cn1ccc2c(ccn2CC(=O)Nc2ccc(Br)cc2)c1=O,63.5%
13,CCNC(=O)N1CCC(NC(=O)NCCc2cc3ccccc3o2)C1 (centres undefined),-43.8%
14,Cc1cccc(CN2CCn3c(C(=O)N(C)C)cnc3C2)c1,50.9%
15,Cc1ccc(S(=O)(=O)NC(CO)CC(C)C)cc1N(C)C (centres undefined),31.7%
16,N#Cc1ccc(CN2CCc3sccc3C2)c(F)c1,4.95%
17,CN(C)c1cnn(CC(=O)N2CCCCCC2)c(=O)c1,15.4%
18,Cc1cccc(NS(=O)(=O)c2cnn(C)c2)c1C#N,18.9%
19,CC(C)c1ncncc1C(=O)N1CCCN(Cc2ccccc2)CC1,14.1%
20,CC[C@H](Cn1ncc2ccccc2c1=O)NC(=O)c1cnc(C)cn1,1.62%
21,CC(=O)N1CCCN(C(=O)NCc2ccccn2)CC1,53.3%
22,O=c1[nH]c2ncccc2n1C1CCCC1,9%
23,Cc1cc(C(F)(F)F)c2c(=O)n(Cc3cc(C)on3)n(C)c2n1,42.1%
24,NC1CCC(Nc2nccc(CCC(F)(F)F)n2)CC1 (centres undefined),75.6%
25,CS(=O)(=O)N1C[C@H]2CC[C@@H](C1)N(Cc1cscn1)C2=O,13.5%
26,CN1CCCN(c2nccc(-c3c[nH]c4ccc(Br)cc34)n2)CC1,41.2%
